Assay results reported in PubChem BioAssay AID1347426 (Functional Genomics Laboratory (NCATS/FGL), 2020).
In all, about 31,000 sequences went through this assay and about 1,400 (4.5%) were called active. Only a selection was taken, and actives are over-represented in it overall. A number with no mark means an inactive call.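 Rule for the calls: active = median seed-adjusted z-score above 1 or below -1; inactive = the rest.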

Experiment: Novel Modifiers of Survival Motor Neuron (SMN) Protein: Gene Identification via Genome-wide siRNA Screen;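 note: luminescence tracks full-length SMN protein made from the SMN2 reporter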
Conditions: HEK293T SMN2-luciferase reporter, siRNA knockdown, 72 h; actives lie on both sides
Summary of the method: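 HEK293T cells stably expressing an SMN2 splicing/cDNA-luciferase reporter were reverse-transfected with a druggable-genome siRNA library and read by luminescence at 72 hours; hits defined by MAD score above 1.0 or below -1.0.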

Row | Sequence | median seed-adjusted z-score
1 | GCCUCCAAAGGUUACAUUUTT against UBE2E1 | 0.888
2 | GUGCGAAGGUUUUUAAUCATT against ZNF816A | 0.39
3 | CAUUAACAUUGUUCGCAAATT against ACO2 | -1.57 (active)
4 | CCAUCGGAAUCUUGACGAATT against MX1 | -1.49 (active)
5 | GGAUAGGAGUCAUCAGCCUTT against SSTR3 | 0
6 | GGCUUAUUGGAGCUCUUAATT against CSE1L | 0.425
7 | CACUAAUGGAUAUUGCCUATT against BMI1 | 0
8 | GCCCUUACAGGGUAUCAAATT against DDX46 | -1.24 (active)
9 | CCCACACUCUAGACUGAAATT against MEF2D | 0.0021
10 | GGCAGGAGGUUUAAGAAGUTT against PPP3R2 | -0.143
11 | GGAUUCAACUUUACAAGAATT against BTD | -0.165
12 | GGCUCAACAUACAUCAGAATT against ZNF350 | 0.133
13 | AUGGUUACCUGUUCACCUATT against SLC7A10 | -0.732
14 | GUCCAAAUACAGUCUCUUATT against MAP3K14 | -0.0609
15 | AGACUAUGAUAGAAUCCCATT against LGI3 | -0.0189
16 | GAUUAGAUCUAAACAAUCUTT against TTRAP | -0.33
17 | GGCACGGUUUUGGUCGAAATT against FREM2 | 0.143
18 | CCCAGAGCUUCAAAGUGUATT against HSD17B1 | -0.569
19 | GAUUGGUGGUUGGAACAUUTT against ECE2 | 0.794
20 | GGAUAUUAAGGACAGGAAATT against RAN | -3.09 (active)
21 | GGAGGUCACUUGUGAAUCATT against GLS2 | -0.793
22 | UGAACUUGAUGAAGGAGAATT against S100A7L2 | 0.283

Row | Sequence | median seed-adjusted z-score
23 | GAACAUUGGUGACUAUAUUTT against GRIP2 | -0.0256
24 | UGAGGAUAGUGGGUCUGUATT against MEIS3 | 0.207
25 | GAAGAGCUCUUAGAGUGUATT against BCAT1 | -0.604
26 | AGACCACCAAGGUUUCUUUTT against KCNH6 | 0.424
27 | GGAUGAUUUAGAAUUGUCATT against ATP6V0C | -0.389
28 | GCCUGUCCUUCUCCAUUGATT against ISX | 1.99 (active)
29 | GACCCGUUUAUACAACAAATT against MX2 | -0.0346
30 | GGGUCCCUAUUAUCCAGCATT against BAT3 | 0.567
31 | GCUGUUAAGUAUGCCCUUATT against AKR1A1 | -0.255
32 | GAGACCCUCUGGUUAUAGATT against FKBP11 | -0.085
33 | CUGUUGGUAUUGUCCACAATT against MAL | 0.0733
34 | GGCGAACUGUUUUAGAAGATT against CCNB2 | 0.0328
35 | CCGUCUACGUGACCAUUGATT against ABCC1 | 0
36 | CAACAAGCGUAAGACCAAATT against SYTL5 | 0.192
37 | CCUCCUUGUUAGUGUCUUUTT against CLEC11A | -1.1 (active)
38 | AGAUGAAACUUCUACUGAATT against POLR2H | -2.74 (active)
39 | CCAUAGAAUUCAAAAUCCUTT against BCL2L14 | -0.859
40 | GCCUAGAUGAGCGAAUUUATT against LSM3 | -1.36 (active)
41 | CCUUGUUUAUCAUAAGGGATT against ZNF613 | -0.189
42 | GCAUGCAGCCUUGAAGAUATT against CRYZL1 | 0.0481
43 | GAGUGUGACUGGUAAAGUUTT against SMNDC1 | -1.54 (active)
44 | GAUAUUUGCCUAUGCCUUUTT against ZMYND19 | 0.369

Row | Sequence | median seed-adjusted z-score
45 | GGAGAUAGAACCUUCCAGATT against HLA-B | -0.355
46 | GGUAGUCUAUCACUUCGAATT against TRIM37 | -0.108
47 | GCAACGUGGACAUUGGUGATT against SOX10 | -0.255
48 | CACUAGCAGUUGCAAGUAATT against RAB3GAP2 | 0.0583
49 | ACAUAGUAAAGACUUUCUATT against PIGA | -0.0514
50 | GGCUCAACAUGGACCGGAUTT against BCAT2 | 0.0438
51 | GCAACCUUCUAACUACGGUTT against HNRNPA2B1 | 1.33 (active)
52 | CCGAUCAAGUGAACAUAGATT against AKAP4 | 0.116
53 | GAGAAGAAGUUCUUAAGGATT against ALKBH8 | -0.487
54 | AACGCACUCUUCUACGUCATT against NTSR1 | -1.1 (active)
55 | CCUCAGAACCGGCAAGAAATT against TNFAIP1 | 0.0766
56 | UCGUGGAGGUGAUCUAUUATT against RAB6C | -1.08 (active)
57 | GAAACAAAGUCUUAAUAUUTT against ATP1A4 | 0.116
58 | GCAAGAAAAAUCUAAGGAATT against ZNF57 | 0
59 | GAACUGACAAGCUUAGUAATT against SAP18 | 2.14 (active)
60 | GAAUUACAGUGACAGUUCATT against AP3M1 | 0
61 | GCCUGAAUGCAGCCCAGUUTT against SP2 | -0.617
62 | CAGUUCAAGUGACCAUUGATT against CD300LF | -0.264
63 | UCACUGUGGUGUAUUUUAATT against PDP2 | -0.0726
64 | GACUCGUUGUUGGUCUAAATT against MAP3K7 | -0.23
65 | GCAUGAUGGUAUUGAGCUUTT against MS4A6A | 0.174
66 | GGAAUGAUCUGACUAACUUTT against PECI | -0.0254

Row | Sequence | median seed-adjusted z-score
67 | GGCUGUUGGUAACCUGAGATT against TF | 0.192
68 | GGACGUGACUUACAUAGUUTT against PRLR | 0.394
69 | GAUGGGACAUCGUUGCUCATT against OASL | 1.02 (active)
70 | GAUCAUUGAGAACACGUAUTT against RNF121 | -0.53
71 | CACCUGCUAUGUUACGGGATT against BAT2 | 0.0889
72 | GGCUGAGAUGCGUCGUAAATT against ARCN1 | -1.25 (active)
73 | CCAGUACCAAAGUUGAUAATT against RB1 | 0.49
74 | GAUCCUAAUAUGAAGUUAUTT against FUBP1 | -1.52 (active)
75 | GGCUAGUGAUAUACUAUAUTT against RPS6KA6 | -0.0821
76 | GAUCUUCGGUGAAUCAGAATT against MRC2 | -1.34 (active)
77 | CGGCAGACACUGAACAUCATT against SLC6A18 | 0.148
78 | AGUUAUUGCUACUUCAGAATT against CX3CR1 | -0.292
79 | CAAUCCUGUAUCUACCGUATT against OVCH1 | 0.0211
80 | GAAGCUACAGAAUCUGGAATT against ARFGAP2 | 0.0672
81 | GGUUCUGCUUUAUUACCUUTT against HNRNPD | 0.504
82 | GUCUCGAUGGAGCAAAGUATT against TCERG1 | 0.415
83 | ACAACUUCGUUUUCGGUCATT against TUBB2C | 0
84 | GUAUCGCUGUUUCUACGGUTT against LILRA1 | -0.231
85 | GUGUUUUUGUAGUUACCUATT against TSEN34 | 0.918
86 | ACAUGAAGGUGAAUCCUGUTT against COX4I2 | -0.0202
87 | CCAAGUCCCAUACAACAAATT against C1S | -0.561
88 | GCCCUGGGUGGAUACUUGATT against PIM3 | -1.01 (active)

Row | Sequence | median seed-adjusted z-score
89 | GAACUCAUGUCCGACAUAATT against STX1A | 0
90 | GGAUACUCUUCCUAUUCAATT against OMA1 | 0
91 | GGUAGCUUCUGAUAAUGAUTT against LEO1 | 1.2 (active)
92 | GAAAUACCCUCACAUGUUATT against LSM2 | -1.48 (active)
93 | GCACAGAGGAACGAACUAATT against PSMC5 | -1.06 (active)
94 | CUUUAAGACUCAUAACGAATT against GTF2E2 | -1.32 (active)
95 | CAACUUUGAGGUAAAGUCATT against PRPF19 | -0.485
96 | GGAUUGAAAACAAACUCUATT against RET | -0.931
97 | CCGUUGUUGUAAGAAGAAATT against MICA | -0.0635
98 | GGCACAAUUUCAACUCCAUTT against GPR35 | -1.46 (active)
99 | AGGUCUCAGAUGAAGCGGUTT against PPM1B | 0
100 | GCCUGUCCCAGACCAUUGATT against KLC4 | 0
101 | GCAUCGGCAUCUUCACGCUTT against FZD5 | -0.129
102 | GUUAGGUAGUAGAAACAAATT against TCFL5 | 1.52 (active)
103 | CAGUUUCAACUUUAUCAGATT against RNF144B | 0.642
104 | GACCUGGGCAGAUUCCAAATT against MMP9 | -1.15 (active)
105 | UAACAAAUCCUAUUAGAUUTT against CTBP2 | -0.241
106 | CAGUGGAUCUAUAUGAACATT against KIT | -0.686
107 | UCACGUAGAGUCAUAUUUATT against HNRPA1P4 | -0.906
108 | GGAGGUAUCUAACAAGAUUTT against LPO | 0.201
109 | ACUAACAUCCCAGACUUUATT against VWA1 | 0.289
